The text below walks through data of the supplement of paper PMC7411640.

Structures can show the parent of a compound that is named as a salt.

One test concerns MDA-MB-468. Nature of the test: phospho-S6 immunofluorescence (DAPI-normalised), per-plate z-score; higher = higher phospho-S6 signal (less pathway suppression). As to conditions: co-treatment: lapatinib 1 uM; 24 h. As to the method: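 GPCR-targeted compound library (MedChemExpress HY-L006) tested on MDA-MB-468 PTEN-null TNBC cells in 384-well plates at 0.1, 1 or 10 uM, combined with vehicle, GDC0941 450 nM or lapatinib 1 uM, for 24 h. Phospho-S6 (S240/244) immunofluorescence normalised to DAPI and expressed as a per-plate z-score; values are the mean of biological triplicates.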
`Cc1nc2n(c(=O)c1CCN1CCC(c3noc4cc(F)ccc34)CC1)CCCC2O` (stereo not drawn) [Paliperidone] (compound 10 µM): the “phospho-S6 immunofluorescence (z-score)” value was 0.36.
Still for that read-out and setting: then `CCNC(=O)[C@H]1O[C@@H](n2cnc3c(N)nc(NCCc4ccc(CCC(=O)O)cc4)nc32)[C@H](O)[C@@H]1O` (compound 10 µM), with 1.28; and `CC(C)(Cc1ccc2ccccc2c1)NC[C@@H](O)COc1cccc(Cl)c1C#N` (compound 10 µM), with -8.76; and `COc1cc2nc(N3CCN(C(=O)C4COc5ccccc5O4)CC3)nc(N)c2cc1OC` (stereo not drawn) [Doxazosin (mesylate)] (compound 10 µM), with -7.7.
On the same count and under the same terms, then `Cc1ccc(Sc2ccccc2N2CCNCC2)c(C)c1` [Vortioxetine (hydrobromide)] (compound 10 µM), with -11.4.
Same read-out and setting: for `O=C(O)CCc1ccc(NCc2cccc(Oc3ccccc3)c2)cc1` (compound 10 µM) the value was 0.32.
With `CN(C)CCc1c[nH]c2ccc(CS(=O)(=O)N3CCCC3)cc12` [Almotriptan (malate)] (compound 10 µM), the “phospho-S6 immunofluorescence (z-score)” value turned out to be 0.57.
For the molecule `COc1ccc(/C=C/C(=O)Nc2ccccc2C(=O)O)cc1OC` [Tranilast] (compound 10 µM), the “phospho-S6 immunofluorescence (z-score)” value was -0.19.
For `OCCOCCN1CCN(C(c2ccccc2)c2ccc(Cl)cc2)CC1` (stereo not drawn) [Hydroxyzine (dihydrochloride)] (compound 10 µM), the “phospho-S6 immunofluorescence (z-score)” value is -0.69.
Same read-out and setting: for `COc1ccc2[nH]cc(CCNC(C)=O)c2c1` [Melatonin] (compound 10 µM) the value was 0.24; for `Clc1ccc(Cn2c(CN3CCCC3)nc3ccccc32)cc1` [Clemizole (hydrochloride)] (compound 10 µM), 0.26; for `CCc1cc(-c2noc(-c3cc(OC)nc(C4CCCC4)c3)n2)cc(C)c1OC[C@@H](O)CO` [Cenerimod] (compound 10 µM), -4.72.
The same measure, in the same setting: for `Clc1cccc(Cl)c1NC1=NCCN1` [Clonidine (hydrochloride)] (compound 10 µM) the value was 0.75.
On the same count and under the same terms, then `O=c1ccc2ccc(OCCCCN3CCN(c4cccc5sccc45)CC3)cc2[nH]1` [Brexpiprazole] (compound 10 µM), with -6.92.
On to `O=C(Nc1cccc2c(=O)cc(-c3nnn[nH]3)oc12)c1ccc(OCCCCc2ccccc2)cc1` [Pranlukast] (compound 10 µM), for which the “phospho-S6 immunofluorescence (z-score)” value worked out at 0.55.
The same measure, in the same setting: for `C[C@H]1C[C@@H]2[C@H]([C@@H](O)C[C@@]3(C)[C@H]2CC[C@]3(O)C(=O)CO)[C@@]2(C)C=CC(=O)C=C12` [Methylprednisolone] (compound 10 µM) the value was 3.09; for `CCCCC(=O)N(Cc1ccc(-c2ccccc2-c2nnn[nH]2)cc1)[C@H](C(=O)O)C(C)C` [Valsartan] (compound 10 µM), 0.5; for `O=C(NC(Cc1cc(=O)[nH]c2ccccc12)C(=O)O)c1ccc(Cl)cc1` (stereo not drawn) [Rebamipide] (compound 10 µM), 1.1.
In the case of `COc1cc(C(=O)NS(=O)(=O)c2ccccc2C)ccc1Cc1cn(C)c2ccc(NC(=O)OC3CCCC3)cc12` [Zafirlukast] (compound 10 µM), the “phospho-S6 immunofluorescence (z-score)” value is -0.41.
The same measure, in the same setting: for `CC(C)(N)C(=O)N[C@H](COCc1ccccc1)C(=O)N1CCC2(CC1)CN(S(C)(=O)=O)c1ccccc12` [Ibutamoren (Mesylate)] (compound 10 µM) the value was -7.75; for `CN(C)N(C)C(=O)[C@@]1(Cc2ccccc2)CCCN(C(=O)[C@@H](Cc2c[nH]c3ccccc23)NC(=O)C(C)(C)N)C1` [Anamorelin (hydrochloride)] (compound 10 µM), -0.96; for `CCCc1c2oc(C(=O)O)cc(=O)c2cc2c(=O)cc(C(=O)O)n(CC)c12` [Nedocromil] (compound 10 µM), -0.48.
Regarding `COc1ccc(CCN2CCN(CCCc3ccccc3)CC2)cc1OC` [SA4503 (dihydrochloride)] (compound 10 µM), the “phospho-S6 immunofluorescence (z-score)” value was -0.13.
On the same count and under the same terms, for `N[C@@H](Cc1ccc(O)c(O)c1)C(=O)O` (compound 10 µM) the value was -0.12.
On the same count and under the same terms, for `Cc1cc(Cn2cnc3c2CC(C(=O)O)N(C(=O)C(c2ccccc2)c2ccccc2)C3)ccc1N(C)C` (stereo not drawn) (compound 10 µM) the value was 0.17.
Same read-out and setting: then `C[C@H](NC(=O)CNC(=O)c1cccc(Cl)c1)c1ccccc1` (compound 10 µM), with 0.45.

Staying with this test, now noted: co-treatment: vehicle; 24 h.
With `CC(C)(C)C(=O)C(=Nc1ccc(Cl)cc1)NNc1ccc(Cl)cc1` (compound 10 µM), the “phospho-S6 immunofluorescence (z-score)” value was -3.76.
Same read-out and setting: for `c1cc(CN2CCCNCCNCCCNCC2)ccc1CN1CCCNCCNCCCNCC1` [Plerixafor] (compound 10 µM) the value was 0.2; for `CN1C2CCCC1CC(NC(=O)c1nn(C)c3ccccc13)C2` (stereo not drawn) [Granisetron (Hydrochloride)] (compound 10 µM), -0.01.
In the case of `COc1ccc2ccc(=O)oc2c1CC=C(C)C` [Osthole] (compound 10 µM), the “phospho-S6 immunofluorescence (z-score)” value was determined as 0.23.
The same measure, in the same setting: then `CCc1nc2c(C)nc(C)cc2n1-c1ccc(CCNC(=O)NS(=O)(=O)c2ccc(C)cc2)cc1` [Grapiprant] (compound 10 µM), with -0.51; and `COc1cc2nc(C3CC3)nc(N3CCN(c4ccccc4OC)CC3)c2cc1OC` (compound 10 µM), with 0.05.
On the same count and under the same terms, for `COc1cc(N)cn[n+]1-c1ccccc1` [Amezinium (methylsulfate)] (compound 10 µM) the value was 0.03; for `COc1cccc(CCc2ccccc2OCC(CN(C)C)OC(=O)CCC(=O)O)c1` (stereo not drawn) [Sarpogrelate (hydrochloride)] (compound 10 µM), -0.15; for `N=C(N)NC(=O)Cc1c(Cl)cccc1Cl` [Guanfacine (hydrochloride)] (compound 10 µM), 0.38.
Regarding `CCCC1O[C@@H]2C[C@H]3[C@@H]4CCC5=CC(=O)C=C[C@]5(C)[C@H]4[C@@H](O)C[C@]3(C)[C@]2(C(=O)CO)O1` (stereo partly drawn) [Budesonide] (compound 10 µM), the “phospho-S6 immunofluorescence (z-score)” value is -0.2.
On the same count and under the same terms, then `Clc1ccc2c(c1)CCc1cccnc1C2=C1CCNCC1` [Desloratadine] (compound 10 µM), with 0.51; and `Cc1nc2n(c(=O)c1CCN1CCC(c3noc4cc(F)ccc34)CC1)CCCC2O` (stereo not drawn) [Paliperidone] (compound 10 µM), with 0.5.
The same measure, in the same setting: then `CCNC(=O)[C@H]1O[C@@H](n2cnc3c(N)nc(NCCc4ccc(CCC(=O)O)cc4)nc32)[C@H](O)[C@@H]1O` (compound 10 µM), with -0.14; and `CC(C)(Cc1ccc2ccccc2c1)NC[C@@H](O)COc1cccc(Cl)c1C#N` (compound 10 µM), with -10.1.
On the same count and under the same terms, then `COc1cc2nc(N3CCN(C(=O)C4COc5ccccc5O4)CC3)nc(N)c2cc1OC` (stereo not drawn) [Doxazosin (mesylate)] (compound 10 µM), with -8.17; and `Cc1ccc(Sc2ccccc2N2CCNCC2)c(C)c1` [Vortioxetine (hydrobromide)] (compound 10 µM), with -9.37.
As for `O=C(O)CCc1ccc(NCc2cccc(Oc3ccccc3)c2)cc1` (compound 10 µM), the “phospho-S6 immunofluorescence (z-score)” value is 1.24.
Still for that read-out and setting: then `CN(C)CCc1c[nH]c2ccc(CS(=O)(=O)N3CCCC3)cc12` [Almotriptan (malate)] (compound 10 µM), with 0.38; and `COc1ccc(/C=C/C(=O)Nc2ccccc2C(=O)O)cc1OC` [Tranilast] (compound 10 µM), with 0.33; and `OCCOCCN1CCN(C(c2ccccc2)c2ccc(Cl)cc2)CC1` (stereo not drawn) [Hydroxyzine (dihydrochloride)] (compound 10 µM), with 0.24.
On the same count and under the same terms, for `COc1ccc2[nH]cc(CCNC(C)=O)c2c1` [Melatonin] (compound 10 µM) the value was -0.21; for `Clc1ccc(Cn2c(CN3CCCC3)nc3ccccc32)cc1` [Clemizole (hydrochloride)] (compound 10 µM), -1.37.
On the same count and under the same terms, for `CCc1cc(-c2noc(-c3cc(OC)nc(C4CCCC4)c3)n2)cc(C)c1OC[C@@H](O)CO` [Cenerimod] (compound 10 µM) the value was -4.14; for `Clc1cccc(Cl)c1NC1=NCCN1` [Clonidine (hydrochloride)] (compound 10 µM), 1.03; for `O=c1ccc2ccc(OCCCCN3CCN(c4cccc5sccc45)CC3)cc2[nH]1` [Brexpiprazole] (compound 10 µM), -4.57.
Turning to `O=C(Nc1cccc2c(=O)cc(-c3nnn[nH]3)oc12)c1ccc(OCCCCc2ccccc2)cc1` [Pranlukast] (compound 10 µM), the “phospho-S6 immunofluorescence (z-score)” value is -0.36.
`C[C@H]1C[C@@H]2[C@H]([C@@H](O)C[C@@]3(C)[C@H]2CC[C@]3(O)C(=O)CO)[C@@]2(C)C=CC(=O)C=C12` [Methylprednisolone] (compound 10 µM): the “phospho-S6 immunofluorescence (z-score)” value was 0.51.
Consider `CCCCC(=O)N(Cc1ccc(-c2ccccc2-c2nnn[nH]2)cc1)[C@H](C(=O)O)C(C)C` [Valsartan] (compound 10 µM), for which the “phospho-S6 immunofluorescence (z-score)” value was 0.13.
Take `O=C(NC(Cc1cc(=O)[nH]c2ccccc12)C(=O)O)c1ccc(Cl)cc1` (stereo not drawn) [Rebamipide] (compound 10 µM): the “phospho-S6 immunofluorescence (z-score)” value stood at 0.16.
The same measure, in the same setting: for `COc1cc(C(=O)NS(=O)(=O)c2ccccc2C)ccc1Cc1cn(C)c2ccc(NC(=O)OC3CCCC3)cc12` [Zafirlukast] (compound 10 µM) the value was 0.19; for `CC(C)(N)C(=O)N[C@H](COCc1ccccc1)C(=O)N1CCC2(CC1)CN(S(C)(=O)=O)c1ccccc12` [Ibutamoren (Mesylate)] (compound 10 µM), -5.38; for `CN(C)N(C)C(=O)[C@@]1(Cc2ccccc2)CCCN(C(=O)[C@@H](Cc2c[nH]c3ccccc23)NC(=O)C(C)(C)N)C1` [Anamorelin (hydrochloride)] (compound 10 µM), -0.1.
Same read-out and setting: for `CCCc1c2oc(C(=O)O)cc(=O)c2cc2c(=O)cc(C(=O)O)n(CC)c12` [Nedocromil] (compound 10 µM) the value was -1.01; for `COc1ccc(CCN2CCN(CCCc3ccccc3)CC2)cc1OC` [SA4503 (dihydrochloride)] (compound 10 µM), -0.47; for `N[C@@H](Cc1ccc(O)c(O)c1)C(=O)O` (compound 10 µM), -0.55.
The same measure, in the same setting: then `Cc1cc(Cn2cnc3c2CC(C(=O)O)N(C(=O)C(c2ccccc2)c2ccccc2)C3)ccc1N(C)C` (stereo not drawn) (compound 10 µM), with 0.29; and `C[C@H](NC(=O)CNC(=O)c1cccc(Cl)c1)c1ccccc1` (compound 10 µM), with 0.46.
